Data published in PubChem BioAssay (Tox21).
Values joined by “and” are separate entries in the source; they are usually repeats but may differ in a detail not shown here. Equal values may be shown once. Results filed as inconclusive are left out. Where a call stands in place of a potency, no number is given. Where a structure was tested more than once in an assay, its records may differ in their call. Active and inactive are the calls of the source. Calls follow the shape of the dose curve; as a rule, active = well fitted cell-killing curve with a large enough effect in the repeat runs; inconclusive = weak or mixed curves, or effect the other way; inactive = no such curve, though single readings can be large or run the other way.

Assay: qHTS assay to identify small molecule antagonists of the thyroid receptor (TR) signaling pathway - cell viability counter screen (AID 743064); also: nearly all actives have a fitted effect of over 50% in size
Conditions: GH3.TRE-Luc viability, CellTiter-Fluor, 24 h; series mostly up to 70.3 µM
From the text: National Center for Advancing Translational Sciences [NCATS]
NIH Chemical Genomics Center [NCGC]
U.S. Environmental Protection Agency [EPA]
National Institutes of Environmental Health Sciences [NIEHS]
National Toxicology Program [NTP]
U.S. Food and Drug Administration [FDA]
Thyroid receptor (TR), a nuclear hormone receptor, plays an important role in development, proliferation, differentiation, metabolism, brain function, and cardiovascular system. […] To profile the Tox21 10K compound library in TR signaling, a cell-based GH3-TRE-Luc assay (GH3.TRE-Luc cell line, developed by the laboratory of Dr. Albertinka J. Murk, Wageningen University) was used to measure the inhibition of TR. GH3 (rat pituitary tumor) cells stably expressing a TR activity sensor consisting of two TR response elements and a luciferase reporter gene. The cytotoxicity of the Tox21 compound library against the GH3.TRE-Luc cell line was tested in parallel by measuring the cell viability using CellTiter-Fluor assay (Promega, Madison, WI) in the same wells.
Tox21 Assay Protocol Summary:
GH3.TRE-Luc cells were dispensed at 1500 cells/4 uL/well into 1536-well white solid bottom plates using a Multidrop Combi dispenser (Thermo Fisher Scientific Inc., Waltham, MA). After the assay plates were incubated at 37 C for 4 hours, 23 nL of library compound or DMSO controls was transferred to the assay plates by a pintool station (Kalypsys, San Diego, CA), followed by addition of 1 ul of T3 (1 nM, final concentration in the wells) to stimulate TR transactivation. The assay plates were incubated at 37 C for 23.5 h, and then 1 uL of CellTiter-Fluor reagent (Promega, Madision, WI) of measuring cytotoxicity was added to each well using a Bioraptr Flying Reagent Dispenser (FRD) workstation (Beckman Coulter, Indianapolis, IN, USA). The plates were incubated at 37C and 5% CO2 for additional 30 min, and fluorescence intensity was measured by a ViewLux plate reader (PerkinElmer, Shelton, CT).
Potency is read from the fitted curve at half-maximal effect.

**Q.** Which Potency does the source give for O=[N+]([O-])c1cc(N(CCO)CCO)ccc1NCCO here?
**A.** 61 µM (active)

**Q.** Which Potency does the source give for CC(=O)Nc1ccc(C(=O)O)cc1 here?
**A.** inactive

**Q.** For COCC(=O)O, which Potency is on record?
**A.** inactive

**Q.** For O=C1CCCCC1, which Potency is on record?
**A.** inactive

**Q.** Which Potency does the source give for CC1=C(CC(=O)O)c2cc(F)ccc2/C1=C\c1ccc(S(C)=O)cc1 (stereo not given) here?
**A.** inactive

**Q.** Which Potency does the source give for CCCCCCOC(C)=O here?
**A.** inactive

**Q.** Which Potency does the source give for Clc1ccc(Cl)c(Cl)c1Cl here?
**A.** inactive

**Q.** Which Potency does the source give for O=C1O[C@H](CO)[C@@H](O)[C@H](O)[C@H]1O here?
**A.** inactive

**Q.** With NC(=O)NNc1ccccc1 as the compound, how does the Potency read?
**A.** inactive

**Q.** For O=[N+]([O-])C(CO)(CO)CO, which Potency is on record?
**A.** inactive

**Q.** With CC[Si](OC(C)=O)(OC(C)=O)OC(C)=O as the compound, how does the Potency read?
**A.** inactive

**Q.** Which Potency does the source give for CC(=O)CCc1ccccc1 here?
**A.** inactive

**Q.** For c1ccc2ccccc2c1, which Potency is on record?
**A.** inactive

**Q.** For Cc1cc(=O)[nH]c(C(C)C)n1, which Potency is on record?
**A.** inactive

**Q.** For COC(=O)Nc1nc2ccc(Sc3ccccc3)cc2[nH]1, which Potency is on record?
**A.** 0.202 µM (active)

**Q.** With O=C(O)c1ccc([N+](=O)[O-])cc1 as the compound, how does the Potency read?
**A.** inactive

**Q.** With Cc1cc(O)cc(C)c1Cl as the compound, how does the Potency read?
**A.** inactive

**Q.** For O=C(c1ccc(O)cc1)c1ccc(O)cc1O, which Potency is on record?
**A.** inactive

**Q.** Which Potency does the source give for CC1(C)CC(N=C=O)CC(C)(CN=C=O)C1 (stereo not given) here?
**A.** inactive

**Q.** For O=[N+]([O-])c1cccc(Cl)c1, which Potency is on record?
**A.** inactive

**Q.** With CCCCC/C=C\C/C=C\CCCCCCCC(=O)OC as the compound, how does the Potency read?
**A.** inactive

**Q.** Which Potency does the source give for CCCCCCC(C)(C)S here?
**A.** inactive

**Q.** Which Potency does the source give for NC(=O)/N=N/C(N)=O here?
**A.** inactive

**Q.** With O=C(O)c1cc(-c2ccccc2)nc2ccccc12 as the compound, how does the Potency read?
**A.** inactive

**Q.** Which Potency does the source give for CCCCCCCCCCCCN here?
**A.** inactive and 24.3 µM (active)

**Q.** Which Potency does the source give for Cc1ccc(C)c(C)c1 here?
**A.** inactive

**Q.** With C=C1C2CCC(C2)C1(C)C (stereo not given) as the compound, how does the Potency read?
**A.** inactive

**Q.** For O=C(Cl)c1c(Cl)c(Cl)c(C(=O)Cl)c(Cl)c1Cl, which Potency is on record?
**A.** inactive

**Q.** For CC(C)(C)C(=O)C1C(=O)c2ccccc2C1=O, which Potency is on record?
**A.** 67.9 µM (active)

**Q.** Which Potency does the source give for CCCCC(CC)COC(C)=O (stereo not given) here?
**A.** inactive

**Q.** For CCCCNC(N)=O, which Potency is on record?
**A.** inactive

**Q.** Which Potency does the source give for CC(C)n1c(/C=C/[C@@H](O)C[C@@H](O)CC(=O)O)c(-c2ccc(F)cc2)c2ccccc21 here?
**A.** inactive

**Q.** With CCc1ccccc1O as the compound, how does the Potency read?
**A.** inactive

**Q.** For O=Nc1ccc(O)cc1, which Potency is on record?
**A.** inactive

**Q.** With C=C1CC[C@H](O)CC1=C/C=C1\CCC[C@]2(C)[C@@H]([C@H](C)/C=C/[C@H](C)C(C)C)CC[C@@H]12 as the compound, how does the Potency read?
**A.** 60.6 µM (active)

**Q.** For Cc1cc(Cc2ccc(N)c(C)c2)ccc1N, which Potency is on record?
**A.** inactive

**Q.** For Nc1c(S(=O)(=O)O)cc(Br)c2c1C(=O)c1ccccc1C2=O, which Potency is on record?
**A.** inactive and 61.1 µM (active)

**Q.** With CNC[C@H](O)[C@@H](O)[C@H](O)[C@H](O)CO as the compound, how does the Potency read?
**A.** inactive

**Q.** With c1ccc2[nH]cnc2c1 as the compound, how does the Potency read?
**A.** inactive

**Q.** For CCCCCCCCCCC=CC1CC(=O)OC1=O (stereo not given), which Potency is on record?
**A.** inactive
